Results on six compounds are retold here after PubChem BioAssay (NCATS).

Assay [1] is described as follows: qHTS Assay for Lipid Storage Modulators (AID 1519; calls by dose curve; on activity change, negative = inhibition: on the % scale 0 is the no-effect control and ±100 the full control effect). As to conditions: Drosophila S3 cells, BODIPY lipid droplet/cell ratio, laser cytometry, cells loaded with oleic acid; for activity change, negative = inhibition: at 57.5 µM (top of the series). In short, it runs like this:
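Cells seeded at 5,000 per well were treated with compounds over a concentration series and loaded with oleic acid (400 uM, as added). Lipid droplet fluorescence (488 nm excitation, 500-530 nm channel) was read by laser-scanning cytometry and normalized to 20 uM Triacsin C.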

Assay [2] in a line: Confirmation and Secondary Assay for Modulators of Hemoglobin Beta Chain Splicing at IVS2 705 locus (AID 930).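 Further: HeLa cells stably expressing the EGFP-705 splicing reporter; GFP fluorescence per well restored by corrected splicing of the IVS2-705 intron in EGFP; % of control where 0% means no effect.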 In a few lines:
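HeLa IVS2-705 EGFP reporter cells, 500/well, compound 2 d at 37C; correct splicing yields fluorescent EGFP. Control: 500 nM antisense PNA. Read-out: total peak GFP intensity.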

Assay [3] in a line: qHTS profiling for inhibitors of Plasmodium falciparum proliferation (AID 504749). Further: potency means the concentration at half of the fitted maximal effect.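 On activity, negative = inhibition: 0% = DMSO vehicle and full inhibition = artemisinin control.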 On all read-outs here: nearly all actives have a fitted effect of over 60% in size. As to conditions: P. falciparum in erythrocytes, SYBR Green DNA, 72 h; for activity, negative = inhibition: at 28.7 µM (top of the series). In a few lines:
(§1)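 Readout was DNA-dye fluorescence from lysed cultures, ex 485/em 535 nm. Parasitized red cells had grown 72 h with compound; data scaled between 0.29 uM artemisinin and DMSO wells and corrected using vehicle-only plates.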

The test system of assay [4] is C2A. The description is as above. To be noted: P. falciparum in erythrocytes, SYBR Green DNA, 72 h; series mostly up to 12.8 µM. In short, it runs like this: as §1
Assay [5] deals with CP185. The assay is described as above. To be noted: P. falciparum in erythrocytes, SYBR Green DNA, 72 h; series mostly up to 12.8 µM. In a few lines:
as §1

For assay [6], the system named is CP211. The description is as above. As to conditions: P. falciparum in erythrocytes, SYBR Green DNA, 72 h; series mostly up to 12.8 µM. In short, it runs like this: as §1
The subject of assay [7] is CP238. The description is as above. As to conditions: P. falciparum in erythrocytes, SYBR Green DNA, 72 h; series mostly up to 12.8 µM. In a few lines:
as §1

The subject of assay [8] is CP268. The assay is described as above. As to conditions: P. falciparum in erythrocytes, SYBR Green DNA, 72 h; series mostly up to 12.8 µM. In a few lines: as §1
In assay [9] the test system is CP269. Described as above. To be noted: P. falciparum in erythrocytes, SYBR Green DNA, 72 h; series mostly up to 12.8 µM. In short, it runs like this: as §1
For assay [10], the system named is CP315. The assay is described as above. As to conditions: P. falciparum in erythrocytes, SYBR Green DNA, 72 h; series mostly up to 12.8 µM. In short, it runs like this: as §1
The test system of assay [11] is PC15. The assay is described as above. As to conditions: P. falciparum in erythrocytes, SYBR Green DNA, 72 h; series mostly up to 12.8 µM. In a few lines:
as §1

Assay [12] has as its target Ubiquitin carboxyl-terminal hydrolase 1 (Homo sapiens) (UniProt O94782). As to the kind of experiment: Inhibitors of USP1/UAF1: Pilot qHTS (AID 504865).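 Further: rhodamine fluorescence freed from ubiquitin-rhodamine substrate followed over time; top concentration of the series differs between compounds; on the % scale 0 is the no-effect control and ±100 the full control effect; nearly all actives have a fitted effect of over 35% in size.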 In short, it runs like this:
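Enzyme-free wells gave the negative control, while test wells held 1nM USP1/UAF1 preincubated with compound for 15 min at room temperature. Ub-Rho at 150nM final started the reaction, and fluorescence at 480/540 nm was recorded kinetically.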

In assay [13] the test system is CP201. Kind of assay: qHTS profiling for inhibitors of Plasmodium falciparum proliferation (AID 504749). Further: nearly all actives have a fitted effect of over 60% in size. Further: potency means the concentration at half of the fitted maximal effect.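 On activity, negative = inhibition: 0% = DMSO vehicle and full inhibition = artemisinin control.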 To be noted: P. falciparum in erythrocytes, SYBR Green DNA, 72 h; series mostly up to 12.8 µM. In short, it runs like this:
as §1

For assay [14], the system named is CP262. The assay is described as above. To be noted: P. falciparum in erythrocytes, SYBR Green DNA, 72 h; series mostly up to 12.8 µM. In short, it runs like this:
as §1

For assay [15], the system named is CP305. The assay is described as above. As to conditions: P. falciparum in erythrocytes, SYBR Green DNA, 72 h; series mostly up to 12.8 µM. In a few lines: as §1
Assay [16] concerns CP325. The description is as above. To be noted: P. falciparum in erythrocytes, SYBR Green DNA, 72 h; series mostly up to 12.8 µM. In short, it runs like this:
as §1

The test system of assay [17] is CP329. The description is as above. To be noted: P. falciparum in erythrocytes, SYBR Green DNA, 72 h; series mostly up to 12.8 µM. In short, it runs like this:
as §1

The subject of assay [18] is FAB9. Described as above. To be noted: P. falciparum in erythrocytes, SYBR Green DNA, 72 h; series mostly up to 12.8 µM. In a few lines: as §1
For assay [19], the system named is JCK. The description is as above. As to conditions: P. falciparum in erythrocytes, SYBR Green DNA, 72 h; series mostly up to 12.8 µM. In a few lines:
as §1

Assay [20] deals with PC49. Described as above. As to conditions: P. falciparum in erythrocytes, SYBR Green DNA, 72 h; series mostly up to 12.8 µM. In short, it runs like this: as §1
The mark [21] stands for this setting: measured here: cell count channel max response.
The mark [22] stands for this setting: measured here: lipid channel max response.

Inconclusive results are not listed. Calls of active or inactive are those of the source. Unless noted, the call rests on the fitted dose curve; in most records, active means well fitted curve in the direction sought with a large enough effect; inconclusive means small, poorly fitted or top-dose-only effect, or another doubt; inactive means no such curve, though single readings can be large; an effect the other way counts as inactive or inconclusive.

Chain of Ubiquitin carboxyl-terminal hydrolase 1 (Homo sapiens) (O94782 whole entry, looked up): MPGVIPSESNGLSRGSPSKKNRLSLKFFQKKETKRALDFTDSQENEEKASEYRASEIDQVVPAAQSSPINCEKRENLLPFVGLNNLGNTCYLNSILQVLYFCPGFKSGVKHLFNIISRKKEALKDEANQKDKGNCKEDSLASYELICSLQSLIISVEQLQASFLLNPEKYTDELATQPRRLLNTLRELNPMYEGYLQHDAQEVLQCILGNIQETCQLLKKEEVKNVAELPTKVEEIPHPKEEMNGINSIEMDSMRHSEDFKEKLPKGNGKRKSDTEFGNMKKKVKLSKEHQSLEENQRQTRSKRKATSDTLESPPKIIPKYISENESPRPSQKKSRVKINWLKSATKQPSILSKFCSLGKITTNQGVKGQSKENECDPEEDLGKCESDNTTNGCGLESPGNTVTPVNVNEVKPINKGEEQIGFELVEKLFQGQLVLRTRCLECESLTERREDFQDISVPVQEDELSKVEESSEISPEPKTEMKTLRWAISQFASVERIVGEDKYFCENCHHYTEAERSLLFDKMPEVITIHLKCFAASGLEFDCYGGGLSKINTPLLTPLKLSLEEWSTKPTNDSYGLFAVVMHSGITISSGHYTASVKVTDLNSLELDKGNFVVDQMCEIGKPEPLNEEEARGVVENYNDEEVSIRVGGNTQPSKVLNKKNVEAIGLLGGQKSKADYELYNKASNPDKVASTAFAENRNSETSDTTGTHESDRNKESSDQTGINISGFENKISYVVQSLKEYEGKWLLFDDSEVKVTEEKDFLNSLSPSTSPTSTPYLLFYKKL

With `CC/C=C\C[C@H]1C(=O)CC[C@@H]1CC(=O)O`, in [1], the activity change, negative = inhibition was -2.79% (inactive). In addition, the figures for the max response in assay [1] (setting [21]) and in assay [1] (setting [22]) were -8.93% and -11.5%, respectively.
Turning to `COC1C=CO[C@@]2(C)Oc3c(C)c(O)c4c(O)c(c5c(nc6cc(C)ccn65)c4c3C2=O)NC(=O)/C(C)=C\C=CC(C)C(O)[C@@H](C)C(O)C(C)[C@@H](OC(C)=O)C1C` (some centres undefined), the Potency entry in assay [2] is “inactive”. In [1], the activity change, negative = inhibition is -13.7% (inactive). Moreover, the max response in assay [1] (setting [21]) was -0.865%; in assay [1] (setting [22]) it was -14.4%. The Potency in [3] (parasite line A) was 14.1 µM (active); in [3] (parasite line B), 10 µM (active); in assay [4], 10 µM (active); in assay [5], 10 µM (active); in assay [6], 15.1 µM (active); in [7] it was 10 µM (active). Further, the Potency in assay [8] is 12 µM (active); in [9], 10.7 µM (active); in assay [10], 7.57 µM (active); in assay [11], 12.6 µM (active).
As for `CC1(C)OC2CO[C@]3(COS(N)(=O)=O)OC(C)(C)OC3C2O1` (some centres undefined), the Potency entry in [2], in assay [12], in [4], in [5], in assay [13] and in assay [6] was “inactive” in each case. Further, the Potency result in [7], in assay [14], in [8], in assay [9], in [15] and in [10] was “inactive” throughout. The Potency result in assay [16], in assay [17], in assay [18], in assay [19], in assay [11] and in [20] was “inactive” in each case. Also, the activity change, negative = inhibition in assay [1] was -0.118% (inactive). Further, the max response in assay [1] (setting [21]) was 7.1%; in assay [1] (setting [22]) it was 8.91%. Further, the activity, negative = inhibition in assay [3] (parasite line A) was 6.34% (inactive); in assay [3] (parasite line B), 12.5% (inactive).
Consider `OCC1O[C@H](OC2C(CO)O[C@@](O)(CO)C2O)C(O)C(O)C1O` (some centres undefined), for which the Potency entry in assay [2], in assay [12], in [4], in [5], in [13] and in assay [6] was “inactive” each time. The Potency result in [7], in [14], in assay [8], in assay [9], in assay [15] and in assay [10] was “inactive” throughout. Moreover, the Potency entry in assay [16], in assay [17], in [18], in assay [19], in assay [11] and in assay [20] was “inactive” each time. Moreover, the activity change, negative = inhibition in assay [1] was 5.94% (inactive). Moreover, the max response is 14.3% in assay [1] (setting [21]) and 24% in assay [1] (setting [22]). Further, the activity, negative = inhibition in assay [3] (parasite line A) was 9.31% (inactive); in [3] (parasite line B), 4.3% (inactive).
In the case of `C/C(=C\CNc1ncnc2nc[nH]c12)CO`, in [1], the activity change, negative = inhibition was -1.3% (inactive). Further, the max response in assay [1] (setting [21]) was determined as 4.12%; in assay [1] (setting [22]), 3.25%.
On to `CCOC(=O)C1=CC(OC(CC)CC)C(NC(C)=O)C(N)C1` (centres undefined), for which the Potency entry in assay [2], in [12], in [4], in [5], in assay [13] and in [6] was “inactive” each time. Also, the Potency entry in [7], in assay [14], in assay [8], in assay [9], in assay [15] and in assay [10] was “inactive” throughout. Besides, the Potency result in assay [16], in [17], in assay [18], in assay [19], in assay [11] and in [20] was “inactive” each time. Further, the activity change, negative = inhibition in [1] was 11.6% (inactive). The max response was 14.9% in assay [1] (setting [21]) and 27.8% in assay [1] (setting [22]). Also, the activity, negative = inhibition is 0.564% (inactive) in [3] (parasite line A) and -0.576% (inactive) in assay [3] (parasite line B).
